About 5,100 (32%) of roughly 16,000 compounds were called active. Another 25% or so got no clear call; they are omitted. Calls come from the whole dose curve; as a rule, active = well fitted curve in the direction sought with a large enough effect; inconclusive = small, poorly fitted or top-dose-only effect, or effect the other way; inactive = no such curve, though single readings can be large or run the other way. This is one part of the list.
Molecular target: Cytochrome P450 3A4 (Homo sapiens) (UniProt P08684)
Sequence (P08684 whole entry, looked up): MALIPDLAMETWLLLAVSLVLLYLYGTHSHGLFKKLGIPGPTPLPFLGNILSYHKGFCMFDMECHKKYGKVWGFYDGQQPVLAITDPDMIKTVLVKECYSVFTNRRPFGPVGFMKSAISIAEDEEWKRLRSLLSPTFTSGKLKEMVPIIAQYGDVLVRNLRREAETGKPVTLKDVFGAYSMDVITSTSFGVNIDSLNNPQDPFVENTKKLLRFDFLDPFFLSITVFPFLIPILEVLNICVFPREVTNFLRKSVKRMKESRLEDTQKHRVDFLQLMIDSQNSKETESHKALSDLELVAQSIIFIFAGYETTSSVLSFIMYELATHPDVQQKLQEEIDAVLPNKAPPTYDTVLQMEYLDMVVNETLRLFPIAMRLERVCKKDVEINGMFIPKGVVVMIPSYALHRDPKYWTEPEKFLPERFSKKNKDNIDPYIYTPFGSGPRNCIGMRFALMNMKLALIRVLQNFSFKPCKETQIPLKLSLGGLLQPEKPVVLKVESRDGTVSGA
Assay: Cytochrome panel assay with activity outcomes
Conditions: recombinant CYP, pro-luciferin dealkylation, luminescence, p450-cyp3a4; series mostly up to 57.1 µM; activity, negative = inhibition: at the top concentration
% is set by controls: 0 for no effect and ±100 for the full control effect.

activity, negative = inhibition, inactive:
COc1ccc(O[C@H]2C=C[C@@H](c3ccccc3)O[C@H]2COC(=O)N2CCCCC2)cc1 -82.7% [at 11.4 µM], O=C(CCc1ccccc1)NNC(=O)c1ccco1 -9.25%, CN(C)c1ncnc2c1ncn2CCn1cnc2c(N(C)C)ncnc21 8.51% [at 11.4 µM], ClC(Cl)(Cl)C(N1CCN(c2ccccc2)CC1)N1CCN(c2ccccc2)CC1 -3.89% [at 11.4 µM], O=C1[C@H]2[C@H]3[C@H](O)[C@H](O)C/C(=N/OCc4ccccc4)[C@H]3CC[C@@H]2C(=O)N1C[C@@H]1CCCO1 -11.3% [at 11.4 µM], Cc1c(O)c(=O)n(-c2ccccc2)n1C -20.9% [at 25.6 µM], CC1=NN(c2ccccc2)C(=O)/C1=C\N1CC(C)OC(C)C1 (stereo not given) -26.3%, CCC(=O)OCN1C(=O)C=CC1=O 2.64% [at 11.4 µM], CN(C)c1ncc2nc(-c3ccccc3)c(=O)n(C)c2n1 -29.7%, CCC(Sc1ncccc1C(=O)O)C(=O)N1CCOCC1 (stereo not given) 3.75%, Cc1cccc(-n2cccc2)c1C#N 0.0083%, O=C(NC1CCCCC1)c1ccc(COCC(F)(F)F)o1 -17%, CCCCN1C(=O)C(NC(=O)CC(C)C)(C(F)(F)F)C2=C1CC(C)(C)CC2=O (stereo not given) -16% [at 2.29 µM], CCn1cc(C(=O)O)c(=O)c2cnc(N3CCNCC3)nc21 3.01% [at 25.6 µM], NCCNCC1CCNCC1 -29.4% [at 11.4 µM], Cc1cc(C)c(-c2noc(C(=O)OC(C)(C)C)c2C(=O)OC(C)(C)C)c(C)c1 -8.97% [at 2.29 µM], CCc1cc2c(=O)n(-c3ccccc3)c(=S)[nH]c2s1 -18.8%, COc1ccc(N2C(=O)CCC(C(=O)O)C2c2ccc(F)cc2)cc1 (stereo not given) 3.77%, Cc1ccc(S(=O)(=O)N[C@H](C(=O)O)C(C)C)cc1 -11.9% [at 11.4 µM], O=c1[nH][nH]c(C(F)(F)F)c1C=Nc1ccccc1Cl -10.9%, Cc1cc(=O)n2c3ccccc3n(CC(O)CN3CCCCC3)c2c1C#N (stereo not given) 8.05%, CN(Cc1ccco1)C(=O)C1CCC(=O)N1Cc1ccc(F)cc1 (stereo not given) -13.7%, CC1(C)CC(O)CC(C)(C)N1CC(O)COCCOc1ccc(Br)cc1 (stereo not given) -11.2%, Oc1cc(CN2COc3ccccc32)c(O)cc1CNC1CCCCC1 -5.1% [at 11.4 µM], O=C(c1ccncc1)N1CCC2(CC1)CCN(c1ccccc1)CC2 -29.2%, COc1cc2c(cc1OC)-c1cc(NCc3ccccn3)nc(=O)n1CC2 -28.3%, N#CCCn1nnc2ccccc21 -10.8%, CCN1C(=O)[C@H]2[C@H]3[C@H](O)[C@H](O)C/C(=N/OCC[C@H]4C=C[C@H](OC(C)=O)[C@@H](COC(C)=O)O4)[C@@H]3CC[C@@H]2C1=O -18.6% [at 11.4 µM], CN1CCC2(CC1)CCN(C(=O)c1ccncc1)CC2 -7.59%

AC50, inactive:
O=C(O)CCCCCCCC(=O)O

AC50, active:
COC(=O)C/C=C\[C@@H](C)[C@@H](/C=N\OC[C@@H]1O[C@H](c2ccccc2)C=C[C@@H]1Oc1ccc(OC)cc1)NS(=O)(=O)c1ccc(C)cc1 5.01 µM, CCN1CCCC1CNC(=O)CSCc1nc(-c2ccccc2C)oc1C (stereo not given) 6.31 µM, COc1ccc(-c2noc(N(C)CC(=O)Nc3cccc(C(F)(F)F)c3)n2)cc1 12.6 µM, CC#CCCCC(=O)Nc1cc(OC)nc(OC)n1 14.1 µM, Cc1cc(C)c2[nH]c(=O)c(CN(Cc3ccco3)C(=O)c3cccs3)cc2c1 2.82 µM, Cc1ccc(C(=O)NNC(=S)NC(=O)c2ccc(Cl)cc2)cc1 14.1 µM, CCOc1cc(C#N)c(NC(=O)c2cccnc2)cc1OCC 12.6 µM, CCn1c(C)cc(/C=C2\NC(=O)N(Cc3ccc(Cl)cc3)C2=O)c1C 1.58 µM, O=C(NCC1COc2ccccc2O1)C1CCN(S(=O)(=O)c2cccc3nsnc23)CC1 (stereo not given) 20 µM, COC(=O)[C@@]1(Cc2ccccc2)[C@H]2c3cc(C(=O)N4CCCC4)n(Cc4ccccn4)c3C[C@H]2CN1C(=O)c1ccccc1 2 µM, O=S(=O)(c1ccccc1)N1CCC[C@@]2(CCN(C(c3ccccc3)c3ccccc3)C2)C1 3.16 µM, COc1ccc(-n2c(N)c(C(=O)NCc3ccco3)sc2=S)cc1 25.1 µM, Cc1cnc(CNc2ncnc3ccc(-c4ccc5c(c4)OCO5)cc23)cn1 2.51 µM, O=S(=O)(c1cccc2cnccc12)N1CCNCC1 12.6 µM, CC(C)CNS(=O)(=O)c1cc(C(=O)N2CC(C)OC(C)C2)c(Cl)cc1Cl (stereo not given) 3.16 µM, CC[C@H](C)C(=O)O[C@H]1CCC=C2C=C[C@H](C)[C@H](CC[C@@H]3C[C@H](O)CC(=O)O3)[C@H]21 12.6 µM, COc1cc(CNCc2cccs2)cc(Br)c1OC 7.08 µM, Cc1ccc(Sc2nc(-c3ccccc3)ccc2C#N)cc1 20 µM, Cc1cc(C)c2cc(CN(Cc3nnnn3Cc3ccc(F)cc3)C3CCCC3)c(=O)[nH]c2c1 10 µM, COc1cccc(Cn2c(=O)cnc3cnc(N4CCN(C)CC4)nc32)c1 15.8 µM, COc1ccc(CNc2ncnc3ccc(-c4ccccc4OC)cc23)c(OC)c1 2 µM, O=C(COc1ccccc1)Nc1cc(C(F)(F)F)ccc1N1CCCC1 3.98 µM, Cc1sc(NC(=O)C2CCCCC2)c(C#N)c1-c1ccccc1 8.91 µM, Cc1ccn2cc(CSc3ccccc3N)nc2c1 3.98 µM, COc1cccc([C@@H]2Oc3ccc(OC)cc3/C(=N/O[C@@H](C)c3cc(-c4c(C)cc(C)cc4C)no3)[C@@H]2O)c1 1.58 µM, CCCCC(=O)NCCc1c(Cc2ccccc2)[nH]c2ccccc12 0.794 µM, CNc1nc(-c2ccoc2)nc2ccccc12 15.8 µM, Nc1nonc1-c1noc(CCCN2C(=O)c3ccccc3C2=O)n1 7.94 µM, COc1cccc(-c2ccc3ncnc(N(C)C)c3c2)c1 7.94 µM, CC(=O)c1cccc(NS(=O)(=O)c2ccc(N/C=C\C(=O)c3ccc(F)cc3)cc2)c1 0.708 µM

From PubChem BioAssay AID1851 (National Center for Advancing Translational Sciences (NCATS), 2009)
